Screening data from PubChem.
Compounds with a hit are over-represented: about 1% of the library has one in this group of screens.
Fh CTSL1 inh: Fasciola hepatica cathepsin L1 inhibitors, primary screen, counter-screen for PFM18AAP inhibitor project, biochemical, QFRET, fluorogenic peptide substrate; recombinant F. hepatica cathepsin L1, Z-Leu-Arg-MCA fluorescence; inhibition, % at 5.96 µM; actives 0.49% (n = 300,000); AID 1906, 2009;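 active means inhibition above the mean of all tested compounds plus 3 SD, set per screening campaign, cut at about 17% in these data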;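 further: 0% = plate median of test compound wells and 100% = 1 µM Z-Phe-Ala-diazomethylketone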
hiPSC survival: enhancers of single-cell hiPSC survival, primary screen, ATPlite luminescence | 100% = ROCK inhibitor wells, 0% = DMSO | survival enhancement, % at 20 µM | actives 0.044% (n = 360,000); in the data active means survival enhancement above about 18%;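 further: cells exposed to compounds for 16 hours before the ATP read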
V-ATPase pHluor: regulators of yeast V-ATPase proton pumping, primary screen, pHLuorin cytosolic pH fluorescence | S. cerevisiae | response, % at 10 µM | actives 0.37% (n = 350,000) | AID 504577, 2011; in the data active means response mostly above about 7.3%, no sharp cut-off; inactive means mostly below about 5.4%; further: actives read high
Yeast superoxide: reduction of superoxide in aged yeast, primary screen, HTS; actives 0.18% (n = 330,000); S. cerevisiae aged cells, superoxide DHE fluorescence; active compounds read low; AID 2690, 2010; superoxide response (% of plate mean), % at 10 µM;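 active means superoxide response under a set limit, about three screen SD below normal, cut at about 65% in these data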;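 further: yeast aged for seven days with compound at 30 °C before DHE staining; 100% = average MFI of all compound-treated wells on the plate with controls excluded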
Superoxide pick: superoxide lowering in aged yeast cells, confirmation, cherry picked compounds | shares compounds with Yeast superoxide | S. cerevisiae aging, superoxide DHE fluorescence; active compounds read low | superoxide response (% of plate), % at 10 µM | actives 1% (n = 850) | AID 434994, 2010;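 active means superoxide signal below 65% of the plate average of sample wells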;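 further: cells aged with compound for 7 days at 30 degrees C before staining; 100% equals mean DHE fluorescence of all compound wells on the plate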
DHE counter: DHE quenching or ROS scavenging interference in aged yeast, artefact control for yeast caloric restriction mimetic project, S. cerevisiae BY4741, flow cytometry. shares compounds with Yeast superoxide. AID 435000, 2010. 850 tested, under 10 active. fluorescence response, % at 10 µM. DHE fluorescence; active compounds read low;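 active means fluorescence response below 15%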;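 further: percent of the mean fluorescence averaged over all compound wells on the plate; lower means stronger quenching of DHE signal or ROS scavenging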
An asterisk follows results filed as active; nt = not tested or not shown.

SMILES	Fh CTSL1 inh	hiPSC survival	V-ATPase pHluor	Yeast superoxide	Superoxide pick	DHE counter
COc1ccccc1CNC(=O)C1CCC(CNS(=O)(=O)c2ccccc2)CC1 (stereo not given)	-2	1	2	96	nt	nt
O=C(CSC1=NS(=O)(=O)c2ccccc21)Nc1ccccc1	-1	-2	2	68	nt	nt
O=C(NN=C1CCCCCC1)c1ccc2c(c1)OCO2	0	-1	-3	101	nt	nt
COc1ccc(NC(=S)Nc2ccc3nc(C)c(C)nc3c2)cc1	1	-3	1	101	nt	nt
Cc1ccc(CCN2CC(C(=O)NCCN3CCCCCC3)CC2=O)cc1 (stereo not given)	5	2	5	105	nt	nt
CCOC(=O)c1ccccc1N/C=C/C(=O)c1cccs1	-3	0	6	63*	110	90
CC(=O)OC1CCC2(C)C3CCC4(C)C(C(C)=O)CCC4C3CC3OC32C1 (stereo not given)	nt	-1	1	nt	nt	nt
Cc1nc(N(CCO)C2CCCCC2)c2nnn(Cc3ccccc3)c2n1	0	0	4	102	nt	nt
CCOc1ccc(S(=O)(=O)N2CCCC2)cc1	1	0	-3	112	110	109
CCC(C)(C)c1ccc(OCCCC[n+]2ccc(C)cc2)c(C(C)(C)CC)c1	8	nt	nt	61*	100	96
Cc1ccc(-n2ncc3c(N4CCN(c5ccccc5)CC4)ncnc32)c(C)c1	1	-3	-9	104	nt	nt
CCN1CCN(C(=O)/C=C/c2cccc(Cl)c2)CC1	4	0	1	104	nt	nt
CC(C)=NNc1nc2sc3c(c2c(=O)[nH]1)CC(C)(C)OC3	-1	-2	3	50*	95	92
COc1ccc(S(=O)(=O)N2CCC3(CC2)CC(=O)c2ccccc2O3)cc1C	-1	0	-3	65*	100	96
O=C(CN1CCN(c2ccccn2)CC1)Nc1cc(F)ccc1F	-2	3	0	107	103	100
O=C(CN1CCN(c2ccccn2)CC1)Nc1ccc(F)cc1F	-5	0	1	90	91	100
CCCCNc1ncnc2c1cnn2-c1ccccc1	-3	-2	2	110	105	108
O=C(O)c1cnc2ccccc2n1	-4	0	1	64*	71	94
CC(=O)OC1(C(C)=O)CCC2C3CC4OC45CC(O)CCC5(C)C3CCC21C (stereo not given)	nt	-2	-3	nt	121	115
OC(CN1CCOCC1)Cn1c2c(c3ccccc31)CCCC2 (stereo not given)	0	1	2	112	nt	nt
CN(C)c1ccc(NC(=O)c2cccc(C(=O)Nc3ccc(N(C)C)cc3)n2)cc1	2	-2	-3	65*	113	100
CCCCN(Cc1cc2cc(OC)ccc2[nH]c1=O)C(=O)c1ccccn1	-1	-1	-4	106	nt	nt
O=C(CN1C(=O)C2C3C=CC(C3)C2C1=O)Nc1ccc(F)cc1 (stereo not given)	-4	-2	-7	89	nt	nt
c1cc2c(cc1CN1CCN(C3CCCCCC3)CC1)OCO2	2	0	5	44*	95	93
O=C(CN1CCN(c2ccccn2)CC1)Nc1cccc(F)c1	-5	0	-1	101	110	92
SMILES	Fh CTSL1 inh	hiPSC survival	V-ATPase pHluor	Yeast superoxide	Superoxide pick	DHE counter
O=C(NCCF)C1Nc2ccc(OC(F)(F)F)cc2C2C=CCC12 (stereo not given)	-1	2	6	100	nt	nt
CCC1=Nc2cc(C(=O)NCCCN3CCN(C)CC3)ccc2Sc2ccccc21	-9	0	4	92	nt	nt
CCCOC(=O)c1ccc(NC(=O)C(=O)NCC2CCCO2)cc1 (stereo not given)	1	-1	-1	103	nt	nt
CC(=O)O[C@H]1C[C@@H]2CC[C@@H]3[C@H](CC[C@@]4(C)[C@H]3C[C@H]([N+]3(C)CCCCC3)[C@@H]4OC(C)=O)[C@@]2(C)C[C@@H]1N1CCCCC1	3	nt	nt	92	103	91
CC[C@H]1CC2CN3CCc4c([nH]c5c([C@H]6C[C@H]7[C@H](CC)CN(C)[C@@H](Cc8c6[nH]c6ccccc86)[C@H]7C(=O)OC)c(OC)ccc45)C(C(=O)OC)(C2)C13	-4	nt	nt	96	nt	nt
Cc1ccccc1-c1nc(CS(=O)(=O)CC(=O)NCCCN2CC(C)CC(C)C2)c(C)o1 (stereo not given)	6	0	-1	65*	94	90
Cc1ccc(F)cc1NC(=O)CN1CCN(c2ccccn2)CC1	-4	2	5	97	106	89
O=C(O)CCC(=O)NCCn1c(-c2ccccc2)csc1=Nc1ccccc1	1	4	0	123	nt	nt
O=C(CSc1ncn[nH]1)Nc1nc(-c2ccccc2)cs1	4	3	-4	102	nt	nt
CCCn1c(=O)c(C(=O)NNC(=O)c2ccc(Cl)cc2Cl)c(O)c2ccccc21	-2	0	-2	60*	107	105
CC(C)(C)OC(=O)N[C@@H](CCCCNC(=O)OCc1ccccc1)c1nnc([C@H](CCCCNC(=O)OCc2ccccc2)NC(=O)OC(C)(C)C)o1	6	-2	1	101	nt	nt
COc1nc(N(C)C)nc(N(C#N)CCOC(C)=O)n1	4	0	-8	64*	113	104
COc1cccc(/C=N/NC(=O)c2[nH]c(C)c(C(=O)N/N=C/c3cccc(OC)c3O)c2C)c1O	0	-2	-3	63*	88	94
NNC(=O)CCn1c2ccccc2c2ccccc21	3	3	-1	108	97	106
COc1ccc(C)cc1NC(=O)CSc1nc2ccccc2nc1N1CCCC1	9	-1	1	99	nt	nt
CNC(=O)c1ccc(Nc2nnc(-c3ccc(C)c(S(N)(=O)=O)c3)c3ccccc23)cc1	1	0	-1	102	94	91
O=C(CNC(=O)c1cccc(Cl)c1)Nc1ccc(F)c(F)c1F	7	-1	-1	106	nt	nt
CCOc1cc(S(=O)(=O)N2CCCC2)c(C)cc1C	-1	0	2	99	104	104
NC(=O)COc1ccc(Nc2nnc(-c3ccc(O)cc3)c3ccccc23)cc1	1	0	0	90	nt	nt
O=C(O)c1ccc(NS(=O)(=O)c2cc(Cl)ccc2Cl)cc1	-2	-2	7	105	114	119
O=C1C(=Cc2ccncc2)CCCc2ccccc21	nt	-1	0	nt	nt	nt
Cc1ccc(-c2nnc(Nc3ccc(CC(N)=O)cc3)c3ccccc23)cc1S(N)(=O)=O	-2	-1	0	84	99	97
Cc1ccc(S(=O)(=O)N2CC(O)CC2C(=O)O)cc1 (stereo not given)	-3	0	-1	92	110	109
Cc1ccc(-c2nnc(Nc3ccc(O)cc3)c3ccccc23)cc1S(=O)(=O)NCCO	nt	0	1	106	124	116
CCCS(=O)(=O)c1nc(S(=O)(=O)c2ccc(Cl)cc2)c(N2CCC(O)CC2)s1	-2	0	-1	117	nt	nt
